Results published in ChEMBL document CHEMBL3988442, “University of Dundee, Small-Polar-MMV Screening Library” (2021).

What was measured:
[1] = molecular target: T1, Aspartate--tRNA(Asp/Asn) ligase (Mycobacterium tuberculosis (strain ATCC 25618 / H37Rv)) (UniProt P9WFW3); experiment: Assay for Asp RNA synthetase-1 from Mycobacterium tuberculosis; assay type: functional; design: scale not given: direction of the effect not stated beside the values; conditions: 30 µM; note: in the data most compounds retested in dose-response had high values
T1 sequence (whole entry): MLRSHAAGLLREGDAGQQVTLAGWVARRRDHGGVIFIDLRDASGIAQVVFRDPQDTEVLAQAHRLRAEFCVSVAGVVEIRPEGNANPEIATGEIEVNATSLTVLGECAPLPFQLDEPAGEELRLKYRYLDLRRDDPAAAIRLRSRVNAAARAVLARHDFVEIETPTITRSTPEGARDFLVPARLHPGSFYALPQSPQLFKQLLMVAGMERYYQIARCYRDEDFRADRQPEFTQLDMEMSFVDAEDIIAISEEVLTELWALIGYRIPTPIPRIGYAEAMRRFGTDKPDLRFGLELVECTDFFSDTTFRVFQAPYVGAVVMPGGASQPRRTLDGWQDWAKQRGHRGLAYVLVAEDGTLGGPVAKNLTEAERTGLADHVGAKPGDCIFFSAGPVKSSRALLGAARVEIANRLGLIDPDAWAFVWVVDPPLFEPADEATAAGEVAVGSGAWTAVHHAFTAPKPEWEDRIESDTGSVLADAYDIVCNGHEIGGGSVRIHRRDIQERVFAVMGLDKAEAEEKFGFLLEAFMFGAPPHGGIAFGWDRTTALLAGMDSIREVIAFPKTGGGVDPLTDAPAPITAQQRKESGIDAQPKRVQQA

[2] = molecular target: Shiga toxin 2 (Escherichia coli O157:H7) (UniProt P09385+P09386); experiment: E. coli 0.157:H7 Shiga Toxin SOP - stx2 screening assay; assay type: functional; design: scale not given: direction of the effect not stated beside the values; conditions: 30 µM

Row | SMILES | Percent Effect [1] [%] | Percent Effect [2] [%]
1 | COCCOc1ccccc1CNCc1c(C)nn(C)c1N(C)C | 2.62 | 23.1
2 | COc1ccc(NC(=O)c2ccc(-n3ncc(C#N)c3N)cc2)cn1 | 1.4 | -48.1
3 | CC(Nc1cccc(CN2CCOC2=O)c1)C(=O)Nc1ccccc1F (centres undefined) | 1.17 | -24.4
4 | CC(C)C1CN(C(=O)c2ccc(C(N)=O)cc2)CCS1 (centres undefined) | 9.66 | -45.2
5 | O=C(NCc1cc[nH]n1)NCC(O)COc1cccc(F)c1 (centres undefined) | 1.72 | -40
6 | c1cnc(-c2cnc(N3CCSCC3)nc2C2CC2)cn1 | 1.07 | 4.88
7 | Cc1ccc(C(O)CNC(=O)NCc2nc(C)cs2)cc1 (centres undefined) | -0.636 | 1.54
8 | CNc1cccc(C2CCCN(C(=O)c3ccncc3)C2)n1 (centres undefined) | -6.06 | 17.8
9 | Cc1nccn1C1CCCN(C(=O)c2ccc3c(c2)NC(=O)CO3)C1 (centres undefined) | -2.02 | 24.5
10 | Cc1cc(C)n(-c2cncc(N3CCN(C(=O)C(C)(C)C)CC3)n2)n1 | 0.549 | -19.9
11 | Cc1nc(O)c2nnn(C[C@H]3CCCN3C(=O)C(C)(C)C)c2n1 | 5.78 | -7.47
12 | CC(=O)Nc1nc(CN2CCn3c(nnc3C3CC3)C2)cs1 | -7.9 | -26.2
13 | COC(=O)c1ccc(N2CCN(C(=O)c3cnn(C)c3)C(C)C2)cc1 (centres undefined) | 0.343 | -15.2
14 | CCCN(CCO)C(=O)C1CCC(=O)N(CCc2ccc(Cl)cc2)C1 (centres undefined) | -4.04 | 18
15 | Cc1c[nH]cc1C(=O)N1CCN(Cc2nc(C(C)C)no2)CC1 | -3.47 | 9.19
16 | Cn1cc(CN2CCc3nc(-c4ccccn4)nc(O)c3C2)cn1 | -5.28 | -24.6
17 | Cc1nc(C)n(CC2CCCCN2Cc2nnc(C3CC3)o2)n1 (centres undefined) | 1.18 | -4.29
